Experimental data as given in PubChem BioAssay (NCATS).
Unmarked numbers belong to inactive results. Inconclusive results are not listed. Where a call stands in place of a potency, no number is given. Activity calls are given as the source filed them. The call rests on the fitted dose curve; in most records, active means well fitted curve in the direction sought with a large enough effect; inconclusive means small, poorly fitted or top-dose-only effect, or another doubt; inactive means no such curve, though single readings can be large; an effect the other way counts as inactive or inconclusive. *1 amine or outer side, *2 acyl side, *3 side chain or, on linkers, in order; H or OH if unused. Where a SMILES comes first, the peptide text is derived from it. [ ]: non-standard residue; d: D form. The star is where a group is joined. ξ: configuration not given here. X9 = CCC(C)(N*)C(=O)C1CC[C@@H](C(=O)N[C@@H](Cc2ccccc2)C(=O)NCC(=O)O)N1; X8 = O=C([C@@H]1CC(O)CN1[*:1])[*:2]; aIle = CC[C@@H](C)[C@H](N)C(=O)O; Thr(3ξ) = CC(O)[C@H](N)C(=O)O; ξIva = CCC(C)(N)C(=O)O; Aib = CC(C)(N)C(=O)O

Columns and labels:
[1] = biological target: Glutathione peroxidase 1 (Homo sapiens) (UniProt P07203); assay: Primary qHTS Assay for Inhibitors of Recombinant Selenoprotein Glutathione Peroxidase 1 (GPX1) (AID 1845191); further: nearly all actives have a fitted effect of over 65% in size
Sequence of Glutathione peroxidase 1 (Homo sapiens) (P07203 whole entry, looked up): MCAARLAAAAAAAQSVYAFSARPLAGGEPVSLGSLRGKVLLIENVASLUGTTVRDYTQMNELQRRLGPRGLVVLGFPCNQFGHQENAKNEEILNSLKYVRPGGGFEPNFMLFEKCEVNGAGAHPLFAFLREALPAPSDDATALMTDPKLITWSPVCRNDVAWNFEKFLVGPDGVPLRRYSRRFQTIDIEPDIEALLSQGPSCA
In short: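 NADPH consumption tracked by fluorescence at 340/450 nm between t=0 and t=15 min, room temperature. Final mix: 10 nM GPX1, 100 nM glutathione reductase, 1 mM GSH, 0.5 mM NADPH, 0.5 mM cumene hydroperoxide, 0.01% BSA; 30 min compound–enzyme preincubation.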

[2] = biological target: Phospholipid hydroperoxide glutathione peroxidase GPX4 (Homo sapiens) (UniProt P36969); assay: Primary qHTS Assay for Inhibitors of Recombinant Selenoprotein Glutathione Peroxidase 4 (GPX4) (AID 1845192); further: nearly all actives have a fitted effect of over 65% in size; on activity change, negative = inhibition: series mostly up to about 50 µM
Sequence of Phospholipid hydroperoxide glutathione peroxidase GPX4 (Homo sapiens) (P36969 whole entry, looked up): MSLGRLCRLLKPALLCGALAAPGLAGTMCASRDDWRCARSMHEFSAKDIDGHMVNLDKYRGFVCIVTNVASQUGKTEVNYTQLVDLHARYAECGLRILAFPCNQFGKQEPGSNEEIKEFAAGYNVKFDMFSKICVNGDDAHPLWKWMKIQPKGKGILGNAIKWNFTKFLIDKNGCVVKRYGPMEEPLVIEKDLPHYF
In short: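 NADPH consumption followed by fluorescence at 340/450 nm, t=0 and after 15 min at room temperature. Reaction started with cumene hydroperoxide (0.5 mM final) after 30 min compound–GPX4 preincubation; final 200 nM GPX4, 100 nM GR, 1 mM GSH, 0.5 mM NADPH.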

[3] = biological target: Luciferin 4-monooxygenase (Photinus pyralis) (UniProt P08659); assay: Primary firefly luciferase (FLuc) qHTS assay for identification of artifact compounds. (AID 1845220); further: nearly all actives have a fitted effect of over 60% in size; on activity change, negative = inhibition: series mostly up to about 54 µM
In short: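 Compounds sat 15 min at room temperature with 10 uM luciferin and 10 uM ATP (pH 7.6 Tris acetate). Firefly luciferase (10 nM final) was then added, and luminescence was read 5 min later. Data normalized to no-enzyme and DMSO controls were Hill-fitted.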

[4] = Primary fluorescence-based thiol-reactive (MSTI) qHTS assay for identification of artifact compounds. (AID 1845221); further: nearly all actives have a fitted effect of over 65% in size; further: potency means the concentration at half of the fitted maximal effect;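 on activity change, negative = thiol reactive: series mostly up to about 54 µM; thiol-reactive compounds lower the probe fluorescence signal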
In short: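 First, 4 uM MSTI in 2% DMSO/PBS pH 7.4 was dispensed; next, compounds were added; then plates sat 1 h at room temperature without light. Finally, emission at 598 nm was recorded.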

[5] = system: Nanoluciferase (engineered Oplophorus gracilirostris luciferase); assay: Primary Nanoluciferase (NLuc) qHTS assay for identification of artifact compounds. (AID 1845222); further: series mostly up to about 54 µM
In short: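 Luminescence from secreted NLuc (filtered, 1:55-diluted S16 cell medium) read 5 min after Nano-Glo substrate; compounds preincubated 15 min, RT. Hill fits of inhibition normalized to DMSO and no-enzyme.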

[6] = Primary redox qHTS assay for identification of artifact compounds. (AID 1845223)
In short: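 Redox-cycling detection via DTT (250 uM final) oxidation coupled to Amplex Red (25 uM)/HRP (250 mU/mL) in HBSS. 15 min preincubation plus 30 min after DTT, room temperature. Ex/Em 525/598 nm; 4-parameter Hill fit against DMSO and 10 uM DA3003.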

Structure (SMILES) | Potency [1] | Potency [2] | Potency [3] | Potency [4] | Potency [5] | Potency [6] | activity change, negative = inhibition [3] | activity change, negative = thiol reactive [4] | activity, negative = inhibition [5] | redox activity (% of DA3003) [6]
CC(=O)O[C@@H]1[C@@H](O)[C@H](C)O[C@@H](O[C@H]2[C@@H]3C=CO[C@@H](O[C@@H]4O[C@H](CO)[C@@H](O)[C@H](O)[C@H]4OC(C)=O)[C@@H]3[C@@]3(CO)O[C@@H]23)[C@@H]1OC(=O)/C=C/c1ccc(O)cc1 | inactive | inactive | inactive | 6.3 µM (active) | inactive | inactive |  |  |  | 
Cc1cccc(-c2nn3c(c2-c2ccnc4ccc(C(N)=O)cc24)CCC3)n1 | inactive | inactive | inactive | inactive | inactive | inactive |  |  |  | 
CCC(C)C(=O)OC[C@H]1O[C@H](O[C@H]2O[C@H](CO)[C@@H](O)[C@H](O)[C@H]2O)[C@H](O)[C@@H](O)[C@@H]1O (stereo not given in full) | inactive | inactive | inactive | inactive | inactive | inactive |  |  |  | 
CNC(C)C(=O)NC(C(=O)N1CCCC1C(=O)Nc1cccc2ncccc12)C(C)C (stereo not given) | inactive | inactive | inactive | inactive | inactive | inactive |  |  |  | 
NCCCCN(Cc1nc2ccccc2[nH]1)[C@H]1CCCc2cccnc21 | inactive | inactive | inactive | inactive | inactive | inactive |  |  |  | 
CC1(C)C=Cc2c(ccc3c2N=C2C(C)(C)[C@@H]4C[C@]56CCCN5C(=O)[C@@]4(C[C@]23O)NC6=O)O1 | inactive | inactive | inactive | inactive | inactive | inactive |  |  |  | 
CC(O)C/C=C/C=C/C(=O)OC1C=C2COC(=O)C2(O)C2(C)CCCC(C)(C)C12 (stereo not given) | inactive | inactive | inactive | inactive | inactive | inactive |  |  |  | 
CN1CCc2cc(Cl)c(O)cc2[C@@H](c2cccc3c2OCC3)C1 | inactive | inactive | inactive | inactive | inactive | inactive |  |  |  | 
CC[C@@H](C)[C@H](NC(=O)C(C)(C)NC(=O)[C@H](CCC(N)=O)NC(=O)C(C)(CC)NC(=O)[C@H](Cc1c[nH]c2ccccc12)NC(C)=O)C(=O)N[C@H](C(=O)NC(C)(C)C(=O)N[C@@H](CC(C)C)C(=O)NC(C)(C)C(=O)N1CCC[C@H]1C(=O)N[C@@H](CCC(N)=O)C(=O)NC(C)(C)C(=O)N1CC(O)C[C@H]1C(=O)NC(C)(CC)C(=O)C1CC[C@@H](C(=O)N[C@@H](Cc2ccccc2)C(=O)NCC(=O)O)N1)C(C)O (stereo not given in full) (Ac-W[ξIva]Q[Aib][aIle][Thr(3ξ)][Aib]L[Aib]PQ[Aib][X8]-X9) | inactive | inactive |  |  |  |  | -13.1% [at 6.45 µM] | -2.24% [at 6.41 µM] | -3.07% [at 6.45 µM] | 8.28% [at 6.41 µM]
CCNC(=O)OC1CCN(c2nncc3cc(OC)c(OC)cc23)CC1 | inactive | inactive | inactive | inactive | inactive | inactive |  |  |  | 
C=C(CCO)C(=O)OCC1OCC(OC(=O)C(=C)CCO[C@@H]2O[C@H](CO)[C@@H](O)[C@H](O)[C@H]2O)C(O)C1O (stereo not given in full) | inactive | inactive | inactive | inactive | inactive | inactive |  |  |  | 
C=C1CC/C=C(/C(=O)O)CCC2C1CC2(C)C (stereo not given) | inactive | inactive | inactive | inactive | inactive | inactive |  |  |  | 
C=C1C(O)CC2C(C(=O)O)=COC(OC3OC(CO)C(O)C(O)C3OC(=O)/C=C\c3ccc(O)cc3)C12 (stereo not given) | inactive | inactive | inactive | 4.62 µM (active) | inactive | inactive |  |  |  | 
C[C@@]1(C(=O)O)CCC[C@@]2(C)C3=CC[C@H]4C[C@@]3(CC[C@H]12)CC4(O)CO (stereo not given in full) | inactive | inactive | inactive | inactive | inactive | inactive |  |  |  | 
C/C=C/C=C/C=C/C(=O)O[C@@H]1C=C(CO)[C@](O)(CO)[C@@]2(C)CCCC(C)(C)[C@H]12 | inactive | inactive | inactive | inactive | inactive | inactive |  |  |  | 
On1ncc(C2CCNCC2)c1-c1cccc(-c2ccccc2)c1 | inactive | inactive | inactive | inactive | inactive | inactive |  |  |  | 
CC(O)C1NC(=O)C2CCCN2C1=O (stereo not given) | inactive | inactive | inactive | inactive | inactive | inactive |  |  |  | 
CC(CC(C)O[C@@H]1O[C@H](CO)[C@@H](O)[C@H](O)[C@H]1O)OC(=O)/C=C/c1ccc(O)cc1 (stereo not given in full) | inactive | inactive | inactive | 4.62 µM (active) | inactive | inactive |  |  |  | 
CC(C)(O)C(O)C(=O)OCc1ccc(O[C@@H]2O[C@H](CO)[C@@H](O)[C@H](O)[C@H]2O)cc1 (stereo not given in full) | inactive | inactive | inactive | inactive | inactive | inactive |  |  |  | 
CC1(C)Oc2ncnc(N)c2N=C1c1ccc(C2CCC(CC(=O)O)CC2)cc1 (stereo not given) | inactive | inactive | inactive | inactive | inactive | inactive |  |  |  | 
